# Measurements published in PubChem BioAssay AID743279 (National Center for Advancing Translational Sciences (NCATS), 2014).
# The campaign covered roughly 360,000 compounds. About 17,000 (4.7%) were called active. Roughly 5% stayed inconclusive and do not appear here. The list comes from a sample in which actives are over-represented; it also holds similar structures and randomly drawn compounds. A number with no mark means an inactive call. Rule as the data show it: active = activity change below about -50%; inconclusive = mostly about -30% to -49%; inactive = weaker than that.
# Experiment: qHTS for Inhibitors of Inflammasome Signaling: IL-1-beta AlphaLISA Primary Screen
# Conditions: THP-1 LPS/ATP IL-1B secretion, 16 h; at 57.5 µM, stronger effect = lower value
# Procedure, shortened: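 Secreted IL-1B measured by AlphaLISA bead assay after 16 h compound exposure of THP-1 cells; compounds (final up to 57.5 uM) added 1 h before LPS (250 ng/mL) and ATP (1.25 mM) stimulation; lower signal means less secretion.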
# % is scaled to controls: 0 for no effect and ±100 for the full control effect.
row,Compound,activity change
1,COc1ccc(CCNS(=O)(=O)c2cccc([N+](=O)[O-])c2)cc1,-12.5%
2,CSc1ncc(Sc2ccccc2)c(C(=O)O)n1,5.96%
3,CSc1cccc(NC(=O)CSc2ccccc2)c1,-2.08%
4,O=C1C(=O)N(c2ccccc2)C(c2ccccc2)C1c1ccccc1 (stereo unspecified),5.18%
5,Cc1cccc(N(CC(=O)N2CCCC2)S(C)(=O)=O)c1C,25%
6,Cc1ccc(NC(=O)CN(C)C(=O)c2cccc(S(=O)(=O)N3CCCC3)c2)cc1,8.98%
7,CN(c1ccc(O)cc1)c1nc(-c2cccnc2)cs1,40.3%
8,CCOC(=O)Cc1csc(NC(=O)CSc2ccc(Br)cc2)n1,35.1%
9,Cc1ccccc1S(=O)(=O)NC(=O)C1(C)CCN1C(=O)C1(c2ccc(Cl)cc2)CC1 (stereo unspecified),22.8%
10,CC(=O)Nc1ccc(NC(=O)COc2ccc(-c3ccccc3)cc2)cc1,-15.4%
11,CC(=O)Nc1ccc(S(=O)(=O)NC(C)C(=O)OCC(=O)NC2CCCC2)cc1 (stereo unspecified),0%
12,CCC(C)NCCOCCOc1ccc(Br)cc1C (stereo unspecified),-17.9%
13,CN(C)c1ccc(C(CC(=O)O)C(=O)O)cc1 (stereo unspecified),15%
14,NC1=NC(=O)C2(COC(c3ccccc3Cl)OC2)S1 (stereo unspecified),-5.39%
15,COc1cc(N/C=C2\CC(=O)NC(C)=C2C#N)cc(OC)c1OC,18.8%
16,Cc1cc(C(=O)COc2ccccc2Cl)c(C)n1C1CC1,0%
17,COc1ccc(Cl)cc1NC(=O)CN(C)C(=O)c1cc2ccccc2cc1OC,5.95%
18,CCCCn1nnnc1C(c1cccc(OC)c1OC)N1CCN(C/C=C/c2ccccc2)CC1 (stereo unspecified),-23.9%
19,COc1cccc(/C=N/NC(=O)CNC(=O)c2ccc(S(=O)(=O)N3CCOCC3)cc2)c1OC,-0.608%
20,CCc1ccc(NC(=O)CN2C(=O)COc3ccc(S(=O)(=O)N4CCCC4)cc32)cc1,-54.9% (active)
21,CCOC(=O)c1ccc(COC(=O)c2cc(=O)[nH]c3ccccc23)o1,-68.1% (active)
22,O=C(/C=C/c1cccs1)c1cc(Cl)ccc1OC(=O)N1CCOCC1,-111% (active)
23,N#Cc1cccc(NC(=O)COC(=O)c2ccccc2C(=O)c2ccc(Cl)c([N+](=O)[O-])c2)c1,-112% (active)

row,Compound,activity change
1,O=Nc1c(O)cc(O)c2ccccc12,-2.52%
2,CCN(CC)CCCNC(=O)CCn1nc(-c2ccc(Cl)cc2)ccc1=O,0.889%
3,C=C1C(=O)OC2C1CCC(C)=CCCC1(C)OC21 (stereo unspecified),-113% (active)
4,CN1C(c2ccc(F)cc2)=CS/C1=C(/C#N)c1nnc2n1-c1ccccc1SC2,-68.6% (active)
5,Cc1ccc(C)c(OCCC(=O)OCC(=O)NC(=O)NCc2ccccc2)c1,-87.8% (active)
6,COc1ccc(C2Nc3ccccc3C(=O)N2c2ccc(F)cc2)cc1Cn1nnc2ccccc21 (stereo unspecified),-12.7%
7,OCC1(Cc2ccccc2C(F)(F)F)CCN(Cc2ccncc2)CC1,21.9%
8,CCCOC(=O)c1ccc(N2C(=O)c3ccccc3C2=O)cc1,17.6%
9,S=C(NCC1COc2ccccc2O1)Nc1ccc(Br)cc1 (stereo unspecified),0%
10,Cc1ccc(-c2ccc(C3=CC(=O)CC(C)(C)C3=O)cc2)cc1,-18.9%
11,CC(C)N=C1CCCC1C(=S)SSC(=S)C1CCCC1=NC(C)C (stereo unspecified),-104% (active)
12,O=C(c1ccc(Cl)cc1)c1ccc(OCC(O)CN2CCCCC2)cc1 (stereo unspecified),-52.5% (active)
13,CCOC(=O)C1=C(CCc2ccccc2)NC(=O)NC1c1ccc2ccccc2c1 (stereo unspecified),-52.7% (active)
14,CNC(=O)c1ccsc1NC(=O)c1ccc(S(=O)(=O)N2CCc3ccccc32)cc1,-11.5%
15,CCn1c(SCC(=O)Nc2nc(C)cs2)nnc1C(C)NC(=O)c1ccccc1 (stereo unspecified),-6.67%
16,O=C(O)CSc1nccn1-c1cccc(Cl)c1,14.2%
17,CC(NC(=O)CCC(=O)N1CCN(S(=O)(=O)c2ccc(Cl)cc2)CC1)c1ccccc1 (stereo unspecified),45.7%
18,COc1ccc(C(=O)OCC(=O)NCCCc2ccccc2)cc1OC,19%
19,Cc1cccc(-c2ncc(CN3CCC(CO)(CCCc4ccccc4)CC3)cn2)c1,-19.1%
20,CCC(=O)Nc1nc(OC)cc(OC)n1,5.6%
21,CN(CCc1ccccc1)c1ccc([N+](=O)[O-])cn1,25.8%
22,COCCCNC(=O)/C(C#N)=C/c1c(N2CCCCCC2)nc2ccccn2c1=O,-20.1%
23,COc1ccc(NC(=O)C(=O)NCC(=O)Nc2cccc(C(F)(F)F)c2)cc1,10.7%
